Where “and” joins values, the source holds several entries; their conditions need not be identical. Equal entries are not always repeated. Records with an inconclusive call do not appear. More than one record can exist for a structure, and the calls need not agree. Calls of active or inactive are those of the source. How the source made its calls, unless noted: active means hit-call score of the fitted dose curve at least 0.9, where 1 is the maximum; inactive means score below 0.9.
Tests used:
[1] = target: Retinoic acid receptor RXR-alpha (Homo sapiens) (UniProt P19793); test: ATG_RXRa_TRANS: Attagene TRANS-FACTORIAL HepG2 Assay for human Retinoid X Receptor alpha (RXRa) (AID 2283012; active means hit-call score of the fitted dose curve at least 0.9, where 1 is the maximum)
Chain of Retinoic acid receptor RXR-alpha (Homo sapiens) (P19793 whole entry, looked up, the tested form may be a part): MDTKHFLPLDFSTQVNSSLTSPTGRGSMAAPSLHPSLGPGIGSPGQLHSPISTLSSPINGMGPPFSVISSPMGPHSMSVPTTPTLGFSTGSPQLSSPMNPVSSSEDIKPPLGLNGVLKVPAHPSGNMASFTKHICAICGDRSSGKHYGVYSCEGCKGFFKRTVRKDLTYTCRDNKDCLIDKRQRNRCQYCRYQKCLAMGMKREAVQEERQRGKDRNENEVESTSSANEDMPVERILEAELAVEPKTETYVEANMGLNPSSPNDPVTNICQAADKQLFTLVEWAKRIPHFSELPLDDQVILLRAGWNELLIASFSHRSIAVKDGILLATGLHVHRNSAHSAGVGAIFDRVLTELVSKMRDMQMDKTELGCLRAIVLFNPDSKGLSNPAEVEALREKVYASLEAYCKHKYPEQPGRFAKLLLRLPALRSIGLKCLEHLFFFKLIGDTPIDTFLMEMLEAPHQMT
Outline: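 Cells (HepG2) carried transiently transfected GAL4-responsive reporter units. Following a 24 h chemical incubation, reporter mRNA induction was read via RT-PCR fragment analysis; DMSO served as negative control and baseline.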

[2] = target: human Thyroid Receptor alpha (THRa1), THRA (gene 7067) (UniProt P10827); test: ATG_THRa1_TRANS: Attagene TRANS-FACTORIAL HepG2 Assay for human Thyroid Receptor alpha (THRa1) (AID 2283014; active means hit-call score of the fitted dose curve at least 0.9, where 1 is the maximum)
Chain of human Thyroid Receptor alpha (THRa1), THRA (gene 7067) (P10827 whole entry, looked up, the tested form may be a part): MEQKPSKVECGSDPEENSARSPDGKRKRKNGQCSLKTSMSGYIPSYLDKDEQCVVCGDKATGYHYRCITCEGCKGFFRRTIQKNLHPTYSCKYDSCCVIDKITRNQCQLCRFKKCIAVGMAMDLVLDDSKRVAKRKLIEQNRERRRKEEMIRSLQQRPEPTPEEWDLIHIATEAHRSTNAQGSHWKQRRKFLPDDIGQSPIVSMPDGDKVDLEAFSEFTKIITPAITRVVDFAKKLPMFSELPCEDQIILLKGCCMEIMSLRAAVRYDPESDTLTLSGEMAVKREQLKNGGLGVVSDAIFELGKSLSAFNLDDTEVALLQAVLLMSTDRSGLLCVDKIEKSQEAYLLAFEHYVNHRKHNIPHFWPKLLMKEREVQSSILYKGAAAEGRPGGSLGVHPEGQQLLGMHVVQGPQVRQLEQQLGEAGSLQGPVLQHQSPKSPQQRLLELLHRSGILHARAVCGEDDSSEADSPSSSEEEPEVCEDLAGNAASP
Outline: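 Reporter transcript induction, read by capillary electrophoresis of 6-FAM-labelled RT-PCR products, reflects activity of a transfected THRa1-Gal4 fusion in HepG2 liver cells. Cells were dosed for 24 h; activity was fitted in the positive direction against DMSO.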

[3] = read-out: Interleukin-1 alpha (IL1a), IL1A (gene 3552); test: BSK_BE3C_IL1a: BioMAP Diversity Plus: BE3C Assay for Interleukin-1 alpha (IL1a) Biomarker Activity (AID 2283016); settings: primary human bronchial epithelial cells; actives raise or lower the signal
Outline: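 Cultures of primary human bronchial epithelial cells receive test chemical. After 24 h, IL-1a is quantified by ELISA, while parallel wells are fixed in TCA and SRB-stained for total protein. Changes in either direction are fitted relative to DMSO.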

[4] = read-out: Monocyte Chemoattractant Protein-1 (MCP1), CCL2 (gene 6347); test: BSK_3C_MCP1: BioMAP Diversity Plus: 3C Assay for Monocyte Chemoattractant Protein-1 (MCP1) Biomarker Activity (AID 2283017); settings: primary human endothelial cells (HUVEC); actives raise or lower the signal
Outline: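 ELISA read-out of MCP-1 from human umbilical vein endothelial cell cultures harvested 24 h post-dosing. Gain or loss of signal was fitted relative to DMSO.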

[5] = read-out: Monocyte Chemoattractant Protein-1 (MCP1), CCL2 (gene 6347); test: BSK_4H_MCP1: BioMAP Diversity Plus: 4H Assay for Monocyte Chemoattractant Protein-1 (MCP1) Biomarker Activity (AID 2283018); settings: primary human endothelial cells (HUVEC); actives raise or lower the signal
Outline: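 Readout: MCP-1 ELISA on compound-treated HUVEC, sampled 24 h post-dosing. Baseline and negative control DMSO; bidirectional fit. Overt toxicity checked alongside by sulforhodamine B protein staining at time of biomarker measurement.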

[6] = read-out: Human Leukocyte Antigen - DR isotype (HLADR), HLA-DRA (gene 3122); test: BSK_3C_HLADR: BioMAP Diversity Plus: 3C Assay for Human Leukocyte Antigen - DR isotype (HLADR) Biomarker Activity (AID 2283019); settings: primary human endothelial cells (HUVEC); actives raise or lower the signal
Outline: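 ELISA readout of surface HLA-DR on human umbilical vein endothelium, taken 24 h after chemical treatment. Gain- and loss-of-signal were both fitted relative to DMSO.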

[7] = read-out: Interleukin-8 (IL8), CXCL8 (gene 3576); test: BSK_3C_IL8: BioMAP Diversity Plus: 3C Assay for Interleukin-8 (IL8) Biomarker Activity (AID 2283020); settings: primary human endothelial cells (HUVEC); actives raise or lower the signal
Outline: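 Human vascular endothelial cells (umbilical vein) in the 3C system; IL-8 level detected by ELISA at 24 h post-dose, with DMSO as baseline.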

[8] = target: human Vitamin D Receptor (VDR), VDR (gene 7421) (UniProt P11473); test: ATG_VDR_TRANS: Attagene TRANS-FACTORIAL HepG2 Assay for human Vitamin D Receptor (VDR) (AID 2283022; active means hit-call score of the fitted dose curve at least 0.9, where 1 is the maximum)
Chain of human Vitamin D Receptor (VDR), VDR (gene 7421) (P11473 whole entry, looked up, the tested form may be a part): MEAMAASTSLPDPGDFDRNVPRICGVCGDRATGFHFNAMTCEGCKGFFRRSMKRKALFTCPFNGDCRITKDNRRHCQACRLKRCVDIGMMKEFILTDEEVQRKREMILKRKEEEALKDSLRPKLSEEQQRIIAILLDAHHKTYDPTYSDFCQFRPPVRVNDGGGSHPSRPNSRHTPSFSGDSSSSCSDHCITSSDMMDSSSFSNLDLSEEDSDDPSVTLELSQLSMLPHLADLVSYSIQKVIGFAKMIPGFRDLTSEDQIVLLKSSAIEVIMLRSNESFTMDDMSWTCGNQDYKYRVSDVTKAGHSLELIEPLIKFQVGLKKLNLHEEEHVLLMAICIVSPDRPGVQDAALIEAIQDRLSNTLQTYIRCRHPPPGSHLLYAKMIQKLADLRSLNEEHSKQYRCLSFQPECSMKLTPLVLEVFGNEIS
Outline: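 Steps: transfect HepG2 with GAL4-UAS-driven reporter constructs; dose compounds 24 h; isolate RNA, reverse-transcribe, PCR-amplify with 6-FAM-labelled primer extension and HpaI digestion; quantify fragments by capillary electrophoresis relative to DMSO.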

[9] = BSK_3C_SRB: Viability Assessment in the BioMAP Diversity Plus: 3C Assay (AID 2283023); settings: primary human endothelial cells (HUVEC);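 further: fitted both ways against DMSO so a hit may be signal rise or drop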
Outline: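 Absorbance at 560 nm of sulforhodamine B-stained (0.1%) total protein served as a cytotoxicity readout in human umbilical vein endothelial cells, 24 h after chemical treatment. Signal was fitted bidirectionally relative to DMSO.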

[10] = read-out: Matrix Metallopeptidase 1 (MMP1), MMP1 (gene 4312); test: BSK_BE3C_MMP1: BioMAP Diversity Plus: BE3C Assay for Matrix Metallopeptidase 1 (MMP1) Biomarker Activity (AID 2283024); settings: primary human bronchial epithelial cells; actives raise or lower the signal
Outline: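 Dose cells, wait 24 h, run MMP1 ELISA; cells are human bronchial epithelial primaries. Both increases and decreases relative to DMSO counted.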

[11] = BSK_3C_Vis: BioMAP Diversity Plus: 3C Assay for Morphology Visualization (AID 2283025); settings: primary human endothelial cells (HUVEC);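 further: fitted both ways so gain or loss versus DMSO counts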;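 on AC50: light microscopy image of cell morphology used as background control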
Outline: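 Endothelial cells from human umbilical vein were treated with test chemicals for 24 h and inspected by light microscopy for changes in cell conformation.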

[12] = read-out: Pselectin, SELP (gene 6403); test: BSK_4H_Pselectin: BioMAP Diversity Plus: 4H Assay for Pselectin Biomarker Activity (AID 2283026); settings: primary human endothelial cells (HUVEC); actives raise or lower the signal
Outline: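 Human vascular endothelium from umbilical vein; P-selectin measured by ELISA at 24 h post-dose, with cytotoxicity checked by sulforhodamine B total-protein staining in parallel cultures (0.1% SRB after 10% TCA fixation, read at 560 nm).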

[13] = BSK_4H_SRB: Viability Assessment in the BioMAP Diversity Plus: 4H Assay (AID 2283027); settings: primary human endothelial cells (HUVEC);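 further: cells exposed to compound for 24 h before staining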;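 on AC50: curves fitted both ways versus DMSO so AC50 may be loss or gain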
Outline: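 Absorbance at 560 nm of SRB-stained total protein served as the viability read-out in confluent primary human umbilical vein endothelium 24 h after chemical treatment. Curves were fitted bidirectionally against DMSO as negative control.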

[14] = BSK_BE3C_SRB: Viability Assessment in the BioMAP Diversity Plus: BE3C Assay (AID 2283028); settings: primary human bronchial epithelial cells;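 on AC50: fitted both ways so AC50 may mark signal gain or loss versus DMSO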
Outline: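 Cells (human bronchial epithelial, primary) are treated with chemicals, and after 24 h the parallel cultures are fixed in 10% TCA. These are then stained with 0.1% SRB and read at 560 nm. Gain or loss of signal is fitted relative to DMSO.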

[15] = read-out: Thrombomodulin, THBD (gene 7056); test: BSK_3C_Thrombomodulin: BioMAP Diversity Plus: 3C Assay for Thrombomodulin Biomarker Activity (AID 2283029); settings: primary human endothelial cells (HUVEC); actives raise or lower the signal
Outline: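 Thrombomodulin ELISA, human primary HUVEC, 24 h post-dose; data fitted in both directions relative to DMSO.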

[16] = read-out: Urokinase-type plasminogen activator receptor (uPAR), PLAUR (gene 5329); test: BSK_4H_uPAR: BioMAP Diversity Plus: 4H Assay for Urokinase-type plasminogen activator receptor (uPAR) Biomarker Activity (AID 2283030); settings: primary human endothelial cells (HUVEC); actives raise or lower the signal
Outline: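 Cell-surface uPAR ELISA signal, measured 24 h after dosing human umbilical vein endothelial cells, was analyzed with bidirectional fitting relative to DMSO. Parallel SRB staining of total protein tracked overt cytotoxicity.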

[17] = target: human Retinoid X Receptor beta (RXRb), RXRB (gene 6257) (UniProt P28702); test: ATG_RXRb_TRANS: Attagene TRANS-FACTORIAL HepG2 Assay for human Retinoid X Receptor beta (RXRb) (AID 2283013; active means hit-call score of the fitted dose curve at least 0.9, where 1 is the maximum)
Chain of human Retinoid X Receptor beta (RXRb), RXRB (gene 6257) (P28702 whole entry, looked up): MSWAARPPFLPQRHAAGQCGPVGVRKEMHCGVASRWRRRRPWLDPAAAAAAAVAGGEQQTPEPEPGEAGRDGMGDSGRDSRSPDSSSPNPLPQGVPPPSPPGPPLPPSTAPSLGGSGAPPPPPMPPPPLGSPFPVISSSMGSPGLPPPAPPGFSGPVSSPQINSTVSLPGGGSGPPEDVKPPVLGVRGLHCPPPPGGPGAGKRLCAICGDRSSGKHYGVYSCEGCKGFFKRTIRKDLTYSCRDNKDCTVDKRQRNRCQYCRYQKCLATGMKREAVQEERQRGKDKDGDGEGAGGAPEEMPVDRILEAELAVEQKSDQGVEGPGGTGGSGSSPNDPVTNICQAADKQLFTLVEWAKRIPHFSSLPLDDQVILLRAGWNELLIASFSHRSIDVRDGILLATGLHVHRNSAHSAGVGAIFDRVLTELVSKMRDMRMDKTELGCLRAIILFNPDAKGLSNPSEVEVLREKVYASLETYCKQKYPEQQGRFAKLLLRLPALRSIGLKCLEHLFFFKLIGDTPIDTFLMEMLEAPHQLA
Outline: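 Multiplexed TRANS reporter assay in HepG2; 24 h dosing; reporter mRNA by RT-PCR/CE fluorescence; gain-of-signal relative to DMSO.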

[18] = read-out: E-selectin (Homo sapiens) (UniProt P16581); test: BSK_3C_Eselectin: BioMAP Diversity Plus: 3C Assay for Eselectin Biomarker Activity (AID 2283015); settings: primary human endothelial cells (HUVEC); actives raise or lower the signal
Outline: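 ELISA read-out of E-selectin on endothelial monolayers after 24 h chemical treatment. Human umbilical vein primary cells served as the system, with DMSO defining baseline activity for bidirectional fitting.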

[19] = read-out: Monokine induced gamma interferon (MIG), CXCL9 (gene 4283); test: BSK_3C_MIG: BioMAP Diversity Plus: 3C Assay for Monokine induced gamma interferon (MIG) Biomarker Activity (AID 2283021); settings: primary human endothelial cells (HUVEC); actives raise or lower the signal
Outline: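 After 24 h of treatment, human umbilical vein endothelial cultures (3C system) had their MIG biomarker level determined by ELISA, with DMSO serving as negative control.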

Measured: AC50

Chain of E-selectin (Homo sapiens) (P16581 whole entry, looked up): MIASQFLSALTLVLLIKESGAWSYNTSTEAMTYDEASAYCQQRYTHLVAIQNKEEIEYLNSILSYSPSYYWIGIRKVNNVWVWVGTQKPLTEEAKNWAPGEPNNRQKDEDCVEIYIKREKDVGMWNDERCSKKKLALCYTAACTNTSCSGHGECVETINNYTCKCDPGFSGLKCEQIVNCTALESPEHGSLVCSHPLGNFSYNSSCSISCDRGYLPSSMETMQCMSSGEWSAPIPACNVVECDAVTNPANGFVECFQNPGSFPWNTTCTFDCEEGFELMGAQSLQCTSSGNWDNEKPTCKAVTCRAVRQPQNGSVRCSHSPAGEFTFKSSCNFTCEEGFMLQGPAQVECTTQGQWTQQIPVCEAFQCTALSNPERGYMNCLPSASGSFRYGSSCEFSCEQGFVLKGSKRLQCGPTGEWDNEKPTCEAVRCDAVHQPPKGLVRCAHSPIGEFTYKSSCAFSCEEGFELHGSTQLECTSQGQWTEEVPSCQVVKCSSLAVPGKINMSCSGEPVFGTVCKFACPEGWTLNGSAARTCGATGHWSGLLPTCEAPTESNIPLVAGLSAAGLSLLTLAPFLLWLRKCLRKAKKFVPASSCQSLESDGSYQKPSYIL

O=S(=O)(O)c1cc(S(=O)(=O)O)c2c(N=Nc3ccccc3)c(O)ccc2c1
inactive: [1] | [2]

C=C(C)C(N)=O
not listed: [1] | [2] | [17] | [18] | [19]
inactive: all other assays above

Cc1cccc(C)c1
inactive: [2] | [8]

COc1ccc2[nH]cc(CCNC(C)=O)c2c1
inactive: [17] | [2] | [8]

CC(C)COC(=O)c1ccccc1
inactive: [2] | [8]

CCOC(=O)C=Cc1ccccc1
not listed: [1] | [2] | [18] | [19]
inactive: all other assays above

C1COCO1
inactive: [2]

CC(C)Cc1ccc(C(C)C(=O)O)cc1 (configuration not stated)
active: [7] 0.0158 µM
not listed: [1] | [8] | [18] | [19]
inactive: all other assays above

CC(=O)c1ccc(C)cc1
not listed: [1] | [2] | [8] | [11] | [18] | [19]
inactive: all other assays above

CC/C=C\C#N
inactive: [8]

CCCCCCOc1ccc(O)cc1
inactive: [17] | [8]

CCOC(=O)COC(=O)c1ccccc1C(=O)OCC
inactive: [8]

CC1=CCC(C(C)(C)O)CC1 (configuration not stated)
inactive: [2]

C=CC(O)CCCCC (configuration not stated)
inactive: [2] | [8]

C=CC(=O)OCC(CO)(COC(=O)C=C)COC(=O)C=C
active: [18] 0.269 µM | [3] 898 nM | [4] 0.185 µM | [5] 0.333 µM | [6] 135 nM | [7] 0.303 µM | [9] 294 nM | [10] 3.22 µM | [11] 0.174 µM | [12] 0.341 µM | [13] 566 nM | [14] 20 µM | [16] 0.964 µM
inactive: [17] | [2] | [15]

CC1COC(=O)O1 (configuration not stated)
inactive: [2]

C=C(C)C(=O)OCCC(F)(F)C(F)(F)C(F)(F)C(F)(F)C(F)(F)C(F)(F)C(F)(F)C(F)(F)F
not listed: [1] | [2] | [8] | [11] | [17] | [18] | [19]
inactive: all other assays above

CN(C)C
inactive: [8]

C=C(C)C(=O)OCCC(C)OC(=O)C(=C)C (configuration not stated)
inactive: [17] | [8]

O=C(O)C(F)(F)C(F)(F)C(F)(F)C(F)(F)C(F)(F)C(F)(F)C(F)(F)C(F)F
inactive: [3] | [4] | [5] | [6] | [7] | [9] | [12] | [13] | [14] | [15] | [16]
active: [10] 11.5 µM and 35.9 µM | [12] 19.5 µM

C=C/C(C)=C/C/C=C(\C)CCC=C(C)C
inactive: [17] | [8]

OCCCO
inactive: [17] | [8]

O=S(=O)(O)C(F)(F)C(F)(F)OC(F)(F)C(F)(F)F
inactive: [3] | [4] | [5] | [6] | [7] | [19] | [9] | [10] | [12] | [13] | [14] | [15] | [16]
active: [7] 5.95 µM | [10] 42.9 µM

CCCCCCOC(C)=O
inactive: [8]

CC/C=C\CCOC(=O)C(C)C
inactive: [17] | [8]

C=C(F)C(=O)OC(C(F)(F)F)C(F)(F)F
not listed: [1] | [2] | [8] | [11] | [17] | [18] | [19]
inactive: all other assays above

CCCCN(CCCC)CCCCCCN(CCCC)CCCC
inactive: [2] | [8]

CCOC(=O)CCCCCCCCC(=O)OCC
not listed: [1] | [2] | [8] | [18] | [19]
inactive: all other assays above

CC(=O)c1cccnc1
inactive: [8]

C=C(C)C(=O)OCCN(C)C
inactive: [8]

CCC(CC)CO
inactive: [17] | [8]

CCCCCCCCCCOC(=O)c1ccccc1C(=O)OCCCCCCCC
inactive: [2] | [8]

CC1=CC[C@@H](C(C)(C)O)CC1
inactive: [17] | [2] | [8]

OCC(F)(OC(F)(F)C(F)(OC(F)(F)C(F)(F)C(F)(F)F)C(F)(F)F)C(F)(F)F (configuration not stated)
active: [4] 4.24 µM | [5] 3.33 µM | [6] 2.65 µM and 4.85 µM | [7] 6.2 µM | [9] 4.48 µM and 3.3 µM | [10] 2.54 µM | [12] 4.38 µM | [13] 5.19 µM and 3.7 µM | [15] 4.76 µM and 2.31 µM
inactive: [3] | [4] | [5] | [7] | [10] | [12] | [14] | [16]

CCCCOCCOCCO
not listed: [1] | [2] | [8] | [17] | [18]
inactive: all other assays above

O=C(O)C(F)(F)OC(F)(F)C(F)(F)OC(F)(F)C(F)(F)C(F)(F)C(F)(F)F
active: [3] 50.4 µM and 55.2 µM | [9] 46000 nM | [10] 19.9 µM and 21.3 µM
inactive: [4] | [5] | [6] | [7] | [9] | [12] | [13] | [14] | [15] | [16]

— PubChem BioAssay (EPA / NIEHS)
